# IDE exosite inh: displaces the probe from the exo-site of human IDE. purified IDE, FL-6b probe fluorescence polarization; active compounds read low. z-score at 20 µM. 17,000 tested, 6.3% active. AID 1259349;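 active means z-score of -3 or lower, meaning strong loss of probe binding signal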;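 further: His-tagged human IDE residues 42-1019 made in E. coli with 30 nM FL-6b probe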
# Target sequence (P14735 42-1019 limits assumed): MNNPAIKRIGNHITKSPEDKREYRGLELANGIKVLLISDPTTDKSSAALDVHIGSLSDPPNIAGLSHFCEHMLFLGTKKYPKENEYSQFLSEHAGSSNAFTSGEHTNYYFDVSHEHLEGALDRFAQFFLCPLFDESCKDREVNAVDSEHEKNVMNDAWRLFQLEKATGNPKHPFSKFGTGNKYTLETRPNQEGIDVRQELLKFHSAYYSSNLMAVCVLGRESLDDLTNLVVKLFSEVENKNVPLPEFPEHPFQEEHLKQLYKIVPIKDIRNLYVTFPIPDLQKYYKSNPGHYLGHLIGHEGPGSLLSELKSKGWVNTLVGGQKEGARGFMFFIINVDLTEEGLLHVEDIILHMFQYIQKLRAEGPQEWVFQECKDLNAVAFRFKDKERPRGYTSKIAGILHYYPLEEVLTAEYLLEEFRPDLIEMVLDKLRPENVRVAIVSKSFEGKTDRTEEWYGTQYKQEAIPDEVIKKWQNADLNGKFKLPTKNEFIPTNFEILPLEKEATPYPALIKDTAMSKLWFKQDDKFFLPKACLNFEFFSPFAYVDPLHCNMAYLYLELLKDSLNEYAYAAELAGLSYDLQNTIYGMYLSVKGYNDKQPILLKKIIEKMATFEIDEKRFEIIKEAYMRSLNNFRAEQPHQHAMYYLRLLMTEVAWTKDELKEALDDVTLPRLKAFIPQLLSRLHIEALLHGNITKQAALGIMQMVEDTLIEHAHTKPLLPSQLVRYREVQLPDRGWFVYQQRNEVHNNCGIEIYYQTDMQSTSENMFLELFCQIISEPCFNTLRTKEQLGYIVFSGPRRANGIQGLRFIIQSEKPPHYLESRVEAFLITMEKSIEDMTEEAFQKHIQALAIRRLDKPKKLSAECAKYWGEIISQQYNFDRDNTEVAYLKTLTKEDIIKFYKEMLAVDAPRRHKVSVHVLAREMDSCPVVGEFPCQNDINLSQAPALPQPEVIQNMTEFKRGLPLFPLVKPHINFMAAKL
# Starred values were filed as active, the others as inactive; ! = not active in a repeat. This excerpt belongs to a sample that is enriched for hits.
SMILES,IDE exosite inh
CCC(=O)N1CC(=O)N2[C@H](C1)[C@H](c1ccc(C#Cc3cccc(OC)c3)cc1)[C@@H]2CO,-9.2*
O=C(Nc1ccccc1F)N1[C@@H]2CNC[C@H]1C2c1ccc(-c2cccnc2)cc1 (stereo not given in full),-3.3*!
COc1ccc(-c2ccc([C@@H]3[C@@H](CO)N4C(=O)CN(C(=O)Cc5ccccn5)C[C@H]34)cc2)cc1,1.1
N#C[C@@H]1[C@H](c2ccc(C3=CCCC3)cc2)[C@@H](CO)N1C(=O)C1CC1,5.2
CC(=O)N1[C@H](CO)[C@H](c2ccccc2)[C@H]1CNC(=O)CN1CCOCC1,-1.4
C/C=C/c1cnc2c(c1)C(=O)N([C@@H](C)CO)C[C@@H](C)[C@H](CN(C)CC1CCOCC1)O2,0.092
CC(C)C#Cc1ccc([C@@H]2[C@H](CO)N3C(=O)CN(C(=O)NC4CCCC4)C[C@@H]23)cc1,-1.4
O=C(NC1CCCCC1)N1CC(=O)N2[C@@H](CO)[C@@H](c3ccc(C4=CCCC4)cc3)[C@@H]2C1,2.3
COc1cccc(C(=O)Nc2ccc3c(c2)C(=O)N(C)[C@@H]2CC[C@H](CC(=O)N[C@@H](C)c4ccccc4)O[C@H]2CO3)c1,0.24
O=C(c1ccncc1)N1C[C@H]2[C@@H](c3ccccc31)[C@@H](CO)N2Cc1ccccc1F,1.8
COc1ccc2c3c([nH]c2c1)[C@@H](CO)N(Cc1ccccn1)CC31CCN(C(C)=O)CC1,-3.6*
O=C(c1cnccn1)N1CC(=O)N2[C@H](CO)[C@@H](c3ccc(-c4ccccc4)cc3)[C@H]2C1,-0.27
CCS(=O)(=O)N1CCCCN2[C@H](CO)[C@H](c3ccc(-c4ccc(C(=O)N(C)C)cc4)cc3)[C@H]2C1,0.47
COc1ccccc1NC(=O)N1CCCCN2[C@@H](CO)[C@H](c3ccc(-c4cccc(C)c4)cc3)[C@@H]2C1,-2.8
CC(=O)N1CC(=O)N2[C@H](CO)[C@@H](c3ccc(-c4ccc(C#N)cc4)cc3)[C@@H]2C1,1.8
Cc1ccc(-c2ccc([C@H]3[C@H]4CN(C(=O)CN5CCOCC5)CC(=O)N4[C@H]3CO)cc2)cc1,0.4
CN1C(=O)c2cc(NS(C)(=O)=O)ccc2OC[C@@H]2O[C@@H](CC(=O)N3CCOCC3)CC[C@H]21,-1
COc1ccccc1-c1ccc([C@H]2[C@H](CO)N3CCCCN(C(=O)NC4CCCC4)C[C@@H]23)cc1,-12*
O=C(c1cnccn1)N1CC(=O)N2[C@H](CO)[C@H](c3ccc(-c4cccc(F)c4)cc3)[C@H]2C1,-2.7
O=C(NC[C@H]1N[C@H](CO)[C@@H]1c1ccc(-c2ccccc2)cc1)C1CCC1,-3.5*
O=C(c1cccc(F)c1)N1CCCCN2[C@H](CO)[C@@H](c3ccc(/C=C/c4ccccc4)cc3)[C@@H]2C1,2.4
Cc1ccccc1-c1ccc([C@H]2[C@H]3CN(C(=O)c4ccncc4)CC(=O)N3[C@H]2CO)cc1,0.38
Cc1noc(C)c1S(=O)(=O)N(C)C[C@@H]1OCCCC[C@H](C)Oc2ccc(NS(=O)(=O)c3cn(C)cn3)cc2C(=O)N([C@H](C)CO)C[C@@H]1C,1.5
COCC(=O)N1CCCCN2[C@@H](CO)[C@@H](c3ccc(C#Cc4cccnc4)cc3)[C@@H]2C1,2.2
COc1ccc2c3c(n(C)c2c1)[C@@H](CO)N(Cc1cccnc1)CC31CCN(C(=O)NC(C)C)CC1,-5.9*
SMILES,IDE exosite inh
O=C(Nc1ccccc1F)N1CCCCN2[C@H](CO)[C@@H](c3ccc(-c4cccnc4)cc3)[C@@H]2C1,-1.5
CN(C)CC(=O)N[C@H]1CC[C@H](CCNC(=O)C2CCC2)O[C@H]1CO,2.2
N#C[C@H]1[C@H](c2ccc(C#CC3CC3)cc2)[C@H](CO)N1C(=O)Cc1ccccn1,3.1
COc1cc(CN2[C@@H]3CNC[C@H]2C3c2ccc(-c3ccc(C)cc3)cc2)cc(OC)c1 (stereo not given in full),0.19
N#Cc1cccc(-c2ccc(C3[C@@H]4CN(C(=O)Nc5ccccc5)C[C@H]3N4)cc2)c1 (stereo not given in full),3.5
CC(C)CC#Cc1ccc([C@@H]2[C@@H](CO)N3C(=O)CN(S(=O)(=O)c4ccccc4)C[C@H]23)cc1,2.7
Cc1ccc(-c2ccc([C@@H]3[C@H](CO)N4CCCCN(Cc5cncnc5)C[C@@H]34)cc2)cc1,0.21
COc1cccc(C(=O)Nc2ccc3c(c2)C(=O)N(C)[C@@H]2CC[C@H](CC(=O)NCc4ccc(F)cc4)O[C@@H]2CO3)c1,0.74
O=C(NC1CCCC1)N1[C@@H]2CNC[C@H]1C2c1ccc(-c2cccnc2)cc1 (stereo not given in full),-0.49
CCC(=O)N1CC(=O)N2[C@H](CO)[C@@H](c3ccc(C#Cc4cccc(OC)c4)cc3)[C@H]2C1,-4.2*
Cc1ccc(S(=O)(=O)N2C[C@H](O)COC[C@@H]3O[C@H](CC(=O)NCc4ccc5c(c4)OCO5)CC[C@H]32)cc1,-0.44
O=C(C1CCC1)N1CC(=O)N2[C@H](C1)[C@@H](c1ccc(C#CCc3ccccc3)cc1)[C@@H]2CO,-0.42
Cc1cccc(-c2ccc([C@H]3[C@@H](CO)N4CCCCN(S(=O)(=O)c5ccccc5C)C[C@@H]34)cc2)c1,3.6
COc1cccc(-c2ccc([C@H]3[C@@H](C#N)N(C(=O)Cc4ccncc4)[C@@H]3CO)cc2)c1,-3.8*
COc1ccccc1-c1ccc([C@@H]2[C@@H](CO)N3CCCCN(Cc4ccncc4)C[C@@H]23)cc1,-6.8*
CCCC#Cc1ccc([C@@H]2[C@H](CO)N3C(=O)CN(C(=O)NCCC)C[C@@H]23)cc1,1.5
CCC(=O)N1CC(=O)N2[C@@H](CO)[C@@H](c3ccc(C#Cc4cccc(OC)c4)cc3)[C@@H]2C1,-11*
O=C(C1CCOCC1)N1CC(=O)N2[C@H](CO)[C@H](c3ccc(Br)cc3)[C@H]2C1,0.69
OC[C@H]1[C@H](c2ccc(/C=C/c3ccccc3)cc2)[C@@H]2CN(Cc3ccncc3)CCCCN12,-4.5*
OC[C@@H]1[C@H](c2ccc(Br)cc2)[C@H]2CN(Cc3ccccn3)CCCCN12,0.72
COc1ccc(NC(=O)N2C[C@@H]3[C@H](c4ccccc42)[C@H](CO)N3Cc2ccccn2)cc1,0.22
Cc1ccccc1-c1ccc([C@@H]2[C@@H](CO)N3CCCCN(C(=O)c4cccnc4)C[C@@H]23)cc1,-8*
COc1cccc(C#Cc2ccc([C@@H]3[C@@H](CO)N(C(=O)C4CCOCC4)[C@H]3C#N)cc2)c1,-1.1
CO[C@H]1CN(C)C(=O)c2cc(NC(C)=O)ccc2OC[C@@H](C)N(S(C)(=O)=O)C[C@@H]1C,0.62
CC(C)C#Cc1ccc([C@H]2[C@H]3CN(C(=O)Cc4cccnc4)CC(=O)N3[C@H]2CO)cc1,3.7
SMILES,IDE exosite inh
O=C(Nc1cccc(F)c1)N1CC(=O)N2[C@@H](CO)[C@@H](c3ccc(C#CC4CC4)cc3)[C@@H]2C1,0.67
N#C[C@@H]1[C@@H](c2ccccc2-c2ccc(F)cc2)[C@@H](CO)N1c1ncc(-c2ccccc2)s1,3
CS(=O)(=O)N1CC(=O)N2[C@H](CO)[C@@H](c3ccc(C#Cc4cccc(F)c4)cc3)[C@@H]2C1,1.5
O=C(c1cccnc1)N1CC(=O)N2[C@H](CO)[C@@H](c3ccc(-c4cccnc4)cc3)[C@@H]2C1,-1.9
Cc1ccccc1-c1ccc([C@H]2[C@H]3CN(C(=O)Cc4ccccn4)CC(=O)N3[C@H]2CO)cc1,-8.9*
O=C(Cc1ccccc1)N1CC(=O)N2[C@H](C1)[C@H](c1ccc(-c3cccc(F)c3)cc1)[C@@H]2CO,2.6
O=C(C1CCCCC1)N1CC(=O)N2[C@H](C1)[C@@H](c1ccc(C#CCc3ccccc3)cc1)[C@@H]2CO,1.7
O=C(CN1CCOCC1)N1CC(=O)N2[C@H](CO)[C@H](c3ccc(/C=C/c4ccccc4)cc3)[C@@H]2C1,-8.7*

# Bioassay records deposited in PubChem by Broad Institute.
